{
  "source": "PubChem BioAssay (NCATS)",
  "note": "Inconclusive results are not listed. Entries that show only a call come without a potency. Activity calls are given as the source filed them. The call rests on the fitted dose curve; in most records, active means well fitted inhibition curve with a large enough effect; inconclusive means small, poorly fitted or top-dose-only effect; inactive means flat fitted curve, though single readings scatter. Potency means the concentration at half of the fitted maximal effect.",
  "data": [
    {"target": "Glutathione peroxidase 1 (Homo sapiens) (UniProt P07203)", "sequence (P07203 whole entry, looked up)": "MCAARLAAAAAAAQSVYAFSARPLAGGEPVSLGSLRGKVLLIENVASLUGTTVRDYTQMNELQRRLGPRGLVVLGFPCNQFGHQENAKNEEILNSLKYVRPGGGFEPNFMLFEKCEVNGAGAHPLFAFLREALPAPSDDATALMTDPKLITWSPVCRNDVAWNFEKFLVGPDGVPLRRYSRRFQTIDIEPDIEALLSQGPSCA", "assay": "Primary qHTS Assay for Inhibitors of Recombinant Selenoprotein Glutathione Peroxidase 1 (GPX1) (AID 1845191); further: nearly all actives have a fitted effect of over 65% in size", "details": "recombinant GPX1, GR-coupled NADPH fluorescence, 15 min; series mostly up to 48.8 µM", "summary_of_the_method": "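GR-coupled assay: compounds preincubated 30 min at room temperature with GPX1, then reaction started with CHP; final 10 nM GPX1, 1 mM GSH, 0.5 mM CHP, 0.5 mM NADPH, 100 nM GR, 0.01% BSA, pH 7.5 Tris buffer. NADPH fluorescence (340/450 nm) read at 0 and 15 min.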", "values": [
      {"smiles": "C[C@]12CC[C@@H]3c4ccc(O)cc4C[C@@H](CCCCCCCCCS(=O)CCCC(F)(F)C(F)(F)F)[C@H]3[C@H]1CC[C@H]2O", "note": "(stereo partly specified)", "Potency": "inactive"},
      {"smiles": "Cc1nc(N)sc1-c1ccnc(Nc2ccc(N3CCOCC3)cc2)n1", "Potency": "inactive"},
      {"smiles": "COc1ccc2cccc(CCNC(C)=O)c2c1", "Potency": "inactive"},
      {"smiles": "CN1C[C@H]2c3ccccc3Oc3ccc(Cl)cc3[C@@H]2C1", "Potency": "inactive"},
      {"smiles": "CC(C(=O)O)c1ccc(-c2ccccc2)c(F)c1", "note": "(stereo unspecified)", "Potency": "inactive"},
      {"smiles": "CC(C)(C)C(=O)Oc1ccc2c(c1)nc(NC(=O)c1cccc([N+](=O)[O-])c1)n2CCCO", "Potency": "inactive"},
      {"smiles": "O=c1[nH]cnc2c1ncn2[C@H]1CC[C@@H](CO)O1", "Potency": "inactive"},
      {"smiles": "N#CC1(c2ccc(NC(=O)c3cccnc3NCc3ccncc3)cc2)CCCC1", "Potency": "inactive"},
      {"smiles": "COc1cc2c(cc1OC)CN(CCc1ccc(NC(=O)c3cc(OC)c(OC)cc3NC(=O)c3cnc4ccccc4c3)cc1)CC2", "Potency": "inactive"},
      {"smiles": "CC(C)C(C)C=CC(C)C1CCC2C3=CC=C4CC(O)CCC4(C)C3CCC21C", "note": "(stereo unspecified)", "Potency": "inactive"},
      {"smiles": "CC(C)(C)Cn1c(N)nc2ccc(-c3[nH]c(C(C)(C)C)nc3-c3ccc(F)cc3)nc21", "Potency": "16.1 µM (active)"},
      {"smiles": "CC(=O)Nc1ccc([C@H](C)C(=O)Nc2ncc(C(C)C)s2)cc1", "Potency": "inactive"},
      {"smiles": "COc1ccc(-c2coc3cc(O)cc(O)c3c2=O)cc1", "Potency": "inactive"},
      {"smiles": "COc1ccc(Cc2ccc(NC(N)=O)cc2)cc1-c1cccc(Cl)c1", "Potency": "inactive"},
      {"smiles": "COc1cc(N2CCC(N3CCN(C)CC3)CC2)ccc1Nc1ncnc(Nc2ccccc2S(=O)(=O)C(C)C)n1", "Potency": "inactive"},
      {"smiles": "O=c1cc(N2CCOCC2)oc2c(-c3cccc4c3sc3ccccc34)cccc12", "Potency": "inactive"}
    ]}
  ]
}
